Experimental findings from PubChem BioAssay are described below.

Values without a mark were called inactive. The rule behind the calls is not given here.

Chain of Pantothenate synthetase (Mycobacterium tuberculosis (strain ATCC 25618 / H37Rv)) (P9WIL5 whole entry, looked up): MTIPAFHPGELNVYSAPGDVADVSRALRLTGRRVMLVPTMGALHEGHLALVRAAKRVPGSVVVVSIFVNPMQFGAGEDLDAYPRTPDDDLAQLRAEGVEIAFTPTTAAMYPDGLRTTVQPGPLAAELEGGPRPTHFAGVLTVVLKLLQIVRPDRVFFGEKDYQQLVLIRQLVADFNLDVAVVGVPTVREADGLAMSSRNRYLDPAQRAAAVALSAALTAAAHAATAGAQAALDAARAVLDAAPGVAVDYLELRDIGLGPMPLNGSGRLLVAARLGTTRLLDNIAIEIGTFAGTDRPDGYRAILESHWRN

The test has as its target Pantothenate synthetase (Mycobacterium tuberculosis (strain ATCC 25618 / H37Rv)) (UniProt P9WIL5). In words: Recombinant Mtb pantothenate synthetase (PanC) inhibitors, coupled enzyme, confirmatory (AID 375).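 Note: 0% = full reaction with vehicle and 100% = no enzyme background.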 The note with it: coupled enzyme assay; at 10 µM, stronger effect = higher value.
As a reminder, the inhibition is how much of the control response was suppressed. For `CCOc1cc(C(=O)NCc2nnc(SCC(=O)OC)n2C)cc(OCC)c1OCC`, the inhibition was 2%.
With `c1ccc(-c2nn3nnnc3c3ccccc23)cc1` the figure was 4%; with `COC(=O)c1sccc1NC(=O)c1csc(C)c1`, 6%.
As for `COc1cccc(NC(=O)COc2ccccc2C(N)=O)c1`, the inhibition was 0%.
With `CC(C)CCNC(=O)C(C)N(Cc1ccc(F)cc1)C(=O)c1ccc(CN2CCCCC2)o1` (configuration not stated) the figure was 1%; with `COc1ccc(-c2noc(COc3ccc(Cl)c(C)c3)n2)cc1`, 0%; with `CC(=O)c1ccc(OCC(O)CN2CC(C)OC(C)C2)cc1` (configuration not stated), 0%.
With `CCN(C(C)=O)c1nnc(CSc2nc3ccccc3s2)s1` the figure was 5%; with `O=C(C1CCCN1S(=O)(=O)c1cccc2cccnc12)N1CCn2c1nc1ccccc12` (configuration not stated), 6%.
With `Cc1nn(-c2ccccc2)c(Cl)c1C(=O)NCC(=O)O` the figure was 0%; with `O=C(Nc1c(-c2ccccc2)nc2ccccn12)c1ccco1`, 0%.
As for `C=CCn1c(COc2ccccc2)nnc1SCC(=O)C(C)(C)C`, the inhibition was 0%.
With `CCS(=O)(=O)N1CCC(C(=O)NC2CCCCC2)CC1` the figure was 0%; with `CC1=C(C(=O)N2CCOCC2)C(c2ccccc2F)C2=C(CCCC2=O)N1` (configuration not stated), 3%; with `CC(=O)OCC1=C(C(=O)O)N2C(=O)[C@@H](NC(=O)Cc3cccs3)[C@H]2SC1`, 0%.
With `Cn1c(=O)c2ncn(CC(=O)NCCOc3ccccc3)c2n(C)c1=O` the figure was 0%.
With `CCC(C)NC(=O)CS(=O)(=O)Cc1nc(-c2cccc(OC)c2)oc1C` (configuration not stated) the figure was 0%.
